Data reported in PubChem BioAssay (EPA / NIEHS).
Values joined by “and” are separate entries in the source; they are usually repeats but may differ in a detail not shown here. Identical values can stand only once. A structure can be active in one record and inactive in another. Active and inactive are the calls of the source. How the source made its calls: active means hit-call score of the fitted dose curve at least 0.9, where 1 is the maximum; inactive means score below 0.9.

read-out: Matrix Metallopeptidase 9 (MMP9), MMP9 (gene 4318); assay: BSK_KF3CT_MMP9: BioMAP Diversity Plus: KF3CT Assay for Matrix Metallopeptidase 9 (MMP9) Biomarker Activity (AID 2283074); conditions: primary human keratinocytes with fibroblasts; actives raise or lower the signal
Procedure: BSK_KF3CT is a cell-based, multiplexed-readout assay that uses keratinocytes and foreskin fibroblasts, a human skin primary cell co-culture, with measurements taken at 24 hours after chemical dosing in a 96-well plate.BSK_KF3CT_MMP9 is an assay component measured in the BSK_KF3CT assay. It measures MMP-9 antibody related to regulation of gene expression using ELISA technology.Data from the assay component BSK_KF3CT_MMP9 was analyzed into 1 assay endpoint. This assay endpoint, BSK_KF3CT_MMP9, was analyzed with bidirectional fitting relative to DMSO as the negative control and baseline of activity. Using a type of binding reporter, gain or loss-of-signal activity can be used to understand changes in the signaling as they relate to the gene MMP9. Furthermore, this assay endpoint can be referred to as a primary readout, because this assay has produced multiple assay endpoints where this one serves a signaling function. To generalize the intended target to other relatable targets, this assay endpoint is annotated to the protease intended target family, where the subfamily is matrix metalloproteinase.
The levels of cell surface (or secreted, indicated by the prefix "s") biomarker endpoints were measured by ELISA. Overt cytotoxicity to cells in confluent adherent cultures (all systems other than the BT system) was assessed by measuring total protein levels using sulforhodamine B (SRB) staining in parallel cultures at the time of biomarker measurements, indicated as SRB endpoints. For proliferation assays for adherent cell types, individual cell types are cultured at sub-confluence and relative cell numbers quantified by SRB staining at time points optimized for each system (48 h: 3C and CASM3C systems; 72 h: BT and HDF3CGF systems; 96 h: SAg system). SRB was performed by staining cells with 0.1% SRB after fixation with 10% TCA and reading wells at 560 nm.Viability and proliferation of PBMC (T cells) was quantified by Alamar Blue reduction for the SAg and BT systems. For PBMC viability (referred to as PBMC Cytotoxicity within the assay endpoint names), cells were plated (75,000/well in a 96-well plate) and then chemical samples added for 1 h before addition of activators, SEB and TSST-1 (20 ng/mL final concentration each). Cells were incubated for 90 h. Then, Alamar Blue (20 uL/well) (Invitrogen, Cat DAL1100) was added for 6 h, and the plates were read with a fluorescence microplate reader at 546/580 nm (excitation/emission). For PBMC proliferation, cells were plated and activated as above but incubated for only 16 h prior to addition of Alamar Blue. Plates were read after 6 h.

SMILES | outcome | AC50
O=c1[nH]c(Cl)c(Cl)cc1Cl | inactive | 
O=P1(NCCCl)OCCCN1CCCl (centres undefined) | inactive | 
Clc1ccc(-c2ccccc2)cc1 | inactive | 
COCC(=O)N(c1c(C)cccc1C)N1CCOC1=O | inactive | 
O=[N+]([O-])C=Cc1ccccc1 |  | 3.08 µM (active)
Nc1ccc(-c2ccc(N)c(N)c2)cc1N |  | 16.1 µM (active)
C=CCN(CC=C)C(=O)C(Cl)Cl | inactive | 
CC(C)(C)C(O)C(Oc1ccc(-c2ccccc2)cc1)n1cncn1 (centres undefined) |  | 28 µM (active)
O=C(O)CCCc1ccc(N(CCCl)CCCl)cc1 | inactive | 20 µM (active)
O=C1C=CC(=O)C=C1 |  | 20 µM (active) and 11.6 µM (active)
CCCCCCCCCCCC#N | inactive | 
CCCOC(=O)c1ccccc1C(=O)OCCC | inactive | 
CC(C)CCCCCCCOP(=O)(Oc1ccccc1)Oc1ccccc1 |  | 11.2 µM (active)
CC(C)(C)C(=O)CCl | inactive | 
C=CC(=O)OCC(CC)CCCC (centres undefined) | inactive | 
N#CCCCCC#N | inactive | 
COC(C)(C)CCC[C@H](C)C/C=C/C(C)=C/C(=O)OC(C)C |  | 29 µM (active)
CC(=O)/C=C/c1ccccc1 | inactive | 
Oc1cc(Cl)ccc1Cl | inactive | 

SMILES | outcome | AC50
O=[N+]([O-])c1ccc(Cl)cc1 | inactive | 
Cc1ccc(OP(=O)(Oc2ccc(C)cc2)Oc2ccc(C)cc2)cc1 (tested in a mixture with another compound) |  | 13.6 µM (active)
c1ccc(Nc2ccc3ccccc3c2)cc1 |  | 28.3 µM (active)
CCC(C)c1cc([N+](=O)[O-])cc([N+](=O)[O-])c1OC(=O)C=C(C)C (centres undefined) |  | 14.8 µM (active)
[Cd+2].[Cl-].[Cl-] |  | 16.2 µM (active) and 20.5 µM (active)
CCCC[N+](CCCC)(CCCC)CCCC | inactive | 
O=C1C(Cl)=C(Cl)C(=O)C(Cl)=C1Cl |  | 13.5 µM (active)
O=C(CCl)c1ccccc1 |  | 18 µM (active)
COc1ccc(CO)cc1 | inactive | 
Oc1ccc(C2(c3ccc(O)cc3)c3ccccc3-c3ccccc32)cc1 |  | 5.39 µM (active) and 5.41 µM (active)
CC1(C)[C@H](C(=O)O[C@H](C#N)c2cccc(Oc3ccccc3)c2)[C@@H]1C=C(Br)Br | inactive | 
CC(C)(c1cc(Cl)c(O)c(Cl)c1)c1cc(Cl)c(O)c(Cl)c1 |  | 8.32 µM (active)
O=S(=O)(c1ccccc1)c1ccccc1 | inactive | 
CC(C)CCCCCCCOC(=O)c1ccccc1C(=O)OCCCCCCCC(C)C | inactive | 
CNC(=O)Oc1cc(C)c(SC)c(C)c1 | inactive | 
O=c1c2ccccc2c(=O)c2c1cc(Cl)c1[nH]c3c([nH]c12)c(Cl)cc1c(=O)c2ccccc2c(=O)c13 | inactive | 
CCc1cc(C)cc(CC)c1-c1c(OC(=O)C(C)(C)C)n2n(c1=O)CCOCC2 | inactive | 
O=[N+]([O-])O | inactive | 
CC(C)COP(=O)(OCC(C)C)OCC(C)C | inactive | 
